According to PubChem BioAssay (EPA / NIEHS):
Results filed as inconclusive are left out. Active and inactive are the calls of the source. Rule for the calls: active = hit-call score of the fitted dose curve at least 0.9, where 1 is the maximum; inconclusive = response in the unintended direction; inactive = score below 0.9.

The compounds below were run against human Vitamin D Receptor (VDR), VDR (gene 7421) (UniProt P11473) (assay: ATG_VDR_TRANS: Attagene TRANS-FACTORIAL HepG2 Assay for human Vitamin D Receptor (VDR) (AID 2283022)).
How it was run: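 Fluorescence of labelled reporter cDNA fragments, resolved by capillary electrophoresis, gives mRNA induction after 24 h treatment of HepG2 cells carrying transfected Gal4-fusion reporter units. Activity is fitted in the positive direction with DMSO as baseline.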

Chain of human Vitamin D Receptor (VDR), VDR (gene 7421) (P11473 whole entry, looked up, the tested form may be a part): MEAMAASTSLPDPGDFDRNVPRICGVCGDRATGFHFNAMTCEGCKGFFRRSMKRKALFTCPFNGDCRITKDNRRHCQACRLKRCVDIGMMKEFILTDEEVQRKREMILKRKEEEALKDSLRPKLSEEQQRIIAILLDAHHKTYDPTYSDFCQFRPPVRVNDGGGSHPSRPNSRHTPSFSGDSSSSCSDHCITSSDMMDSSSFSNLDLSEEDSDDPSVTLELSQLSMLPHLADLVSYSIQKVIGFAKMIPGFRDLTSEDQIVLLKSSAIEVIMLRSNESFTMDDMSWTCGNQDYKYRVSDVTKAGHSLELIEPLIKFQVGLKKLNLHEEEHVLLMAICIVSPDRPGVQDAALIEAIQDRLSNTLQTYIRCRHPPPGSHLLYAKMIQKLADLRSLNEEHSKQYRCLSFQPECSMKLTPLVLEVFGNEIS

Structure (SMILES) | outcome
c1ccc2c(c1)Oc1ccccc1O2 | inactive
c1cc[c]([Sb]([c]2ccccc2)[c]2ccccc2)cc1 | inactive
CCOCn1c(-c2ccc(Cl)cc2)c(C#N)c(Br)c1C(F)(F)F | inactive
CC(C)(c1ccc(O)c(-c2ccccc2)c1)c1ccc(O)c(-c2ccccc2)c1 | inactive
O=C(NC(=O)c1c(F)cccc1F)Nc1cc(Cl)c(Oc2ncc(C(F)(F)F)cc2Cl)c(Cl)c1 | inactive
CC(C)C(C)(N)C#N (stereo not drawn) | inactive
O=C(Nc1ccc(Br)cc1)c1cc(Br)cc(Br)c1O | inactive
C=C(C)C(=O)OCCCCOC(=O)C(=C)C | inactive
C[N+](C)(C)Cc1ccccc1 | inactive
O=[N+]([O-])c1cc([As](=O)(O)O)ccc1O | inactive
O=S1(=O)OC(c2cc(Br)c(O)c(Br)c2)(c2cc(Br)c(O)c(Br)c2)c2ccccc21 | inactive
C=CC(=O)[O][Sn]([CH2]CCC)([CH2]CCC)[CH2]CCC | inactive
Cc1cc(Cl)ccc1O | inactive
O=[N+]([O-])c1c2ccccc2cc2ccccc12 | inactive
O=NN1CCCCCC1 | inactive
C=C(C)[C@@H]1CC=C(C=O)CC1 | inactive
O=S(=O)(Oc1ccc(Cl)cc1)c1ccc(Cl)cc1 | inactive

Structure (SMILES) | outcome
CC(C)(C)c1ccc(CCOc2ncnc3ccccc23)cc1 | inactive
C=CC(=O)NC(C)(C)CC(C)=O | inactive
O=C(O)CC(O)(CC(=O)O)C(=O)O | inactive
CCNc1nc(NCC)nc(SC)n1 | inactive
CS(=O)(=O)c1ccc(C(=O)C2C(=O)CCCC2=O)c(Cl)c1COCC(F)(F)F | inactive
CC(C)[C@@H](Nc1ccc(C(F)(F)F)cc1Cl)C(=O)OC(C#N)c1cccc(Oc2ccccc2)c1 (stereo partly drawn) | inactive
COc1nn(C(=O)NS(=O)(=O)c2ccccc2OC(F)(F)F)c(=O)n1C | inactive
C#CCO | inactive
Nc1cccnc1 | inactive
C1CCC(C2CCCCC2)CC1 | inactive
O=CCCl | inactive
C=C(C)C(=O)OCC(CC)CCCC (stereo not drawn) | inactive
OC(c1ccc(Cl)cc1)(c1ccc(Cl)cc1)c1cccnc1 | inactive
CCOC(=O)Cc1ccccc1 | inactive
CCCCOP(=O)(CCCC)OCCCC | inactive
O=c1[nH]c2ccccc2n1C1CCN(CCCC(c2ccc(F)cc2)c2ccc(F)cc2)CC1 | inactive
